Values without a mark were called inactive. Calls follow the shape of the dose curve; as a rule, active = well fitted activation curve with a large enough effect in the repeat runs; inconclusive = weak or mixed curves; inactive = flat fitted curve, though single readings scatter.

These results are taken from PubChem BioAssay (Tox21).
% is scaled to controls: 0 for no effect and ±100 for the full control effect.

The assay can be described thus: Caspase-3/7 induction in CHO-K1 cells by small molecules, qHTS assay (AID 1346980). Also: nearly all actives have a fitted effect of over 15% in size. The settings on record: CHO-K1 caspase-3/7 induction, Caspase-Glo luminescence, 17 h; series mostly up to 92.4 µM; caspase-3/7 activation: at the top concentration. The source says:
National Center for Advancing Translational Sciences [NCATS]
NIH Chemical Genomics Center [NCGC]
U.S. Environmental Protection Agency [EPA]
National Institutes of Environmental Health Sciences [NIEHS]
National Toxicology Program [NTP]
Apoptosis is a process of programmed cell death and plays a central role in the development of multicellular organisms. It is a highly regulated process and induces cell death by activating caspases, which are the members of cysteine aspartic acid-specific protease (caspase) family. Caspases involved in apoptosis are classified by their mechanism of action as initiator caspases (caspase-2, -8, -9 and -10) and executioner caspases (caspase-3, -6, and -7). Inhibition of apoptosis results in number of cancers, autoimmune diseases, inflammatory diseases and viral infection. To identify small molecule compounds that induce apoptosis, a homogeneous, luminescent Caspase-Glo 3/7 assay was used. Wild type CHO-K1 cells were used to screen Tox21 libraries for identifying caspase-3/7 activity inducers.
CHO-K1 cells were dispensed at 1,500 per well in 5uL of culture medium into white solid bottom 1536-well plates (Corning Life Sciences, Corning, NY) using a Multidrop Combi (Thermo Scientific, Waltham, MA) dispenser. The assay plates were incubated at 37 C and 5% CO2 for 5hr, and then 23nL of compounds dissolved in DMSO and positive control were transferred using a Pintool station (Wako, San Diego, CA). The assay plates were incubated at 37C and 5% CO2 for 17hr. For caspase-3/7 activity read, 4uL of Caspase-Glo 3/7 reagent (Promega Corporation, Madison, WI) was added to each well of the assay plates using Flying Reagent Dispenser (FRD, Aurora Discovery, San Diego, CA) and incubated the assay plates at room temperature for 30min. The luminescence signal was quantified using a ViewLux plate reader (Perkin Elmer, Shelton, CT).
`C=C(C)[C@@H]1CC[C@@H](C)C[C@@H]1O`: the “caspase-3/7 activation” value is 0.193%.

Take `F[Si-2](F)(F)(F)(F)F`: the “caspase-3/7 activation” value was -1.24%.

For the molecule `COc1ccc(OC)c(NC(=O)CC(C)=O)c1`, the “caspase-3/7 activation” value was 0.267%. Then `CCC(=O)OCCC(C)CCC=C(C)C` (stereo not given), with -0.718%; and `O=c1[nH]c(=O)c2[nH]c(=O)[nH]c2[nH]1`, with -0.0479% [at 8.39 µM]. For `CN(C)CCCNCCC#N`, the “caspase-3/7 activation” value is -0.131%.

As for `CC(C)SCc1ccco1`, the “caspase-3/7 activation” value was 0.0751% [at 42.5 µM]. As for `O=S(=O)(O)c1cc(O)ccc1O`, the “caspase-3/7 activation” value is -0.863%. Consider `CC(=O)OC[C@H]1O[C@@H](OC(C)=O)[C@H](OC(C)=O)[C@@H]1OC(C)=O`, for which the “caspase-3/7 activation” value was 0.0651% [at 42.5 µM]. In the case of `NC(=O)NC(=O)Cc1ccccc1` it was -1.08% [at 42.5 µM]; in that of `Cc1ccc(C(=O)C(=O)O)cc1C`, -0.577% [at 42.5 µM]. As to `Nc1ccnc(=O)[nH]1`, the “caspase-3/7 activation” value is -0.976%.

Turning to `CC(=O)OC(C(=O)c1ccccc1)c1ccccc1` (stereo not given), the “caspase-3/7 activation” value was -0.956%. In the case of `CC(=O)/C=C/c1ccco1`, the “caspase-3/7 activation” value was 1.47%. For `CCOc1ccc(NC(=O)OC(C)C)cc1OCC`, the “caspase-3/7 activation” value is 0.133%.

For `COc1ccc(N=Nc2cc(C)c(N=Nc3ccc(S(=O)(=O)O)cc3)cc2OC)cc1`, the “caspase-3/7 activation” value was -0.103%. For the molecule `CC(C)CCO`, the “caspase-3/7 activation” value is 0.55%. `CC(C)CCCCCCOC(=O)C1CCCCC1C(=O)OCCCCCCC(C)C` (stereo not given): the “caspase-3/7 activation” value is 0.205%. With `Cc1ccc2c(c1)c1c3n2CCNC3CCC1` (stereo not given), the “caspase-3/7 activation” value was 0.032% [at 42.5 µM]. Turning to `O=C1c2ccccc2-c2ccccc21`, the “caspase-3/7 activation” value was 0.877%. Regarding `C=C[Si](C)(C)O[Si](C)(C)C=C`, the “caspase-3/7 activation” value was -0.682%. As for `O=CN1CCOCC1`, the “caspase-3/7 activation” value was -0.665%. For `Cc1cc(C)cc([N+](=O)[O-])c1`, the “caspase-3/7 activation” value was -1.22%. As for `COc1cc2c3cc1Oc1cc(ccc1O)C[C@@H]1c4c(cc(OC)c(O)c4Oc4ccc(cc4)C[C@@H]3N(C)CC2)CC[N+]1(C)C`, the “caspase-3/7 activation” value is -0.725% [at 42.5 µM]. For the molecule `FC(F)(F)/C(=N\OCC1OCCO1)c1ccc(Cl)cc1`, the “caspase-3/7 activation” value is 0.425%.

On to `CCOC(=O)C(=O)c1csc(NC=O)n1`, for which the “caspase-3/7 activation” value was 0.736% [at 42.5 µM]. Consider `CN=C(NC#N)NCCSCc1csc(N=C(N)N)n1`, for which the “caspase-3/7 activation” value was 0.221% [at 42.5 µM].

Consider `Nc1ccc(/C=C/c2ccc(N)cc2S(=O)(=O)O)c(S(=O)(=O)O)c1`, for which the caspase-3/7 activation is -0.823% [at 0.349 µM]. Then `C=CCCCCCCCCCCC`, with 0.611% [at 8.39 µM]; and `C1=C\CC/C=C\CC/1`, with -2.71%; and `CC(C)(C)NCCO`, with -0.0399%.

Turning to `BrC/C=C/CBr`, the caspase-3/7 activation was 0.312% [at 19 µM]. Turning to `O=C(O)/C=C/c1ccccc1`, the “caspase-3/7 activation” value is -0.613%. Consider `CC(C)COC(=O)CCCCC(=O)OCC(C)C`, for which the “caspase-3/7 activation” value is 0.685%. As for `CCCOC(=O)CCCCC(=O)OCCC`, the “caspase-3/7 activation” value is -0.925%.

As to `CCC(C)N` (stereo not given), the “caspase-3/7 activation” value is 0.511%. Consider `CCCCCCCCCCCCC`, for which the “caspase-3/7 activation” value is 0.757%. As to `NC(Cc1c[nH]c2ccccc12)C(=O)O` (stereo not given), the “caspase-3/7 activation” value is -0.823% [at 42.5 µM].

Regarding `CC(C)COC(=O)/C=C/c1ccccc1`, the “caspase-3/7 activation” value was 1.02%. `NS(=O)(=O)c1cc2c(cc1Cl)NC(C(Cl)Cl)NS2(=O)=O` (stereo not given): the “caspase-3/7 activation” value is -1.93% [at 42.5 µM].
